HDAC3 inh = blocks human histone deacetylase 3; O15379; recombinant HDAC3, fluorogenic peptide/trypsin coupled, fluorescence; inhibition, % at 8.3 µM; 0.15% of 320,000 active; AID 2718; in the data active = inhibition above about 26%, passing the limit was not always enough
Target sequence (O15379 whole entry, looked up): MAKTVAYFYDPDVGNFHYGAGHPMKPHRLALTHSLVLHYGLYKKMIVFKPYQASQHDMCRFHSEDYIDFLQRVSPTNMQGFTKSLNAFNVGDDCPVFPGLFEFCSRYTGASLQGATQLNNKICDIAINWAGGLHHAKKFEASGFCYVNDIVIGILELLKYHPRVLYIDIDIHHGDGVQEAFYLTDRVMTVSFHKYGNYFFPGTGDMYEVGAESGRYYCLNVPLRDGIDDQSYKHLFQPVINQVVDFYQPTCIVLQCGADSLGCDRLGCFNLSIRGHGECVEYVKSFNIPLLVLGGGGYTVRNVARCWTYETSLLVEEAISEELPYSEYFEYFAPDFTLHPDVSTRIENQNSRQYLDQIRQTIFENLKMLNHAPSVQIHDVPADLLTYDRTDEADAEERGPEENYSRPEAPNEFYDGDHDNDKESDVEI
Efflux pump mplx = blocks antifungal efflux pumps in multiplex yeast assay; AID 485275; inhibition, % at 10 µM; 0.44% of 330,000 active; S. cerevisiae Candida pump triplex, Nile Red efflux;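 active = plate passing quality check with inhibition over a set limit, or well fluorescence over plate mean plus 4 SD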;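 also: Nile Red retained in pooled yeast measured as flow cytometry median fluorescence; 0% = buffer negative control and 100% = Enniatin B positive control; higher means more Nile Red kept so more efflux inhibition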
NALP3 yeast inh = blocks the NALP3 inflammasome reconstituted in yeast. inhibition, % at 10 µM. 0.39% of 330,000 active. Yeast reconstituted NLRP3/ASC/caspase-1, beta-gal luminescence, 24 h;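 active = inhibition of 50% or more; inactive = inhibition below 50%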;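 also: plate controls were induced DMSO wells for no effect and uninduced yeast grown without galactose for full effect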
PolyA inhibitor = blocks polyadenylation in yeast reporter cells | 0.02% of 300,000 active | activity score, % at 12 µM | S. cerevisiae SKY197-pL101 polyadenylation reporter, beta-gal luminescence; efflux-impaired pdr1/pdr3 knockout yeast; score 100 = 6 SD above DMSO;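 active = lowest replicate activity score at least 50, where 100 means six control SD above control mean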;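 also: yeast exposed to compound for 9 h at 30 °C; higher score means more reporter readthrough which indicates perturbed polyadenylation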
JMJD2C inh = blocks human GASC-1 demethylase activity. Q9H3R0. GST-JMJD2C(1-420) H3K9me3 demethylation, DELFIA europium. inhibition, % at 2.35 µM. 0.069% of 330,000 active. AID 2099;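 active = more than half of a compound's replicate wells show inhibition beyond 50%, single wells judged on their own value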;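 also: signal counts dimethyl H3K9 product captured on neutravidin plate; 0% = median of DMSO wells and 100% = 0.3 times that DMSO median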
NALP1 inh = inhibitors of NALP1 inflammasome in yeast | S. cerevisiae NALP1/ASC/caspase-1 growth, X-gal OD620, 72 h | inhibition, % at 10 µM | 0.61% of 280,000 active; in the data active = inhibition mostly above about 24%, no sharp cut-off; inactive = mostly below about 32%
NALP3 yeast conf = NALP3 inhibition confirmation in yeast; shares compounds with NALP3 yeast inh; yeast expressing human NALP3, luminescence; inhibition, % at 10 µM; 81% of 1,300 active; AID 435006; in the data active = inhibition above about 48%
Casp1-ASC yeast = caspase-1-ASC yeast counter-screen hit; shares compounds with NALP3 yeast inh; yeast expressing Caspase-1-ASC, luminescence counter screen; inhibition, % at 10 µM; 66% of 1,000 active; AID 488784
NALP3 yeast rt = yeast NALP3 inhibition, confirmed on retest; AID 488794; yeast expressing human NALP3, luminescence read-out; shares compounds with NALP3 yeast inh; 53% of 1,000 active; inhibition, % at 10 µM
* hit, by the source's call; i = inactive; nt = no result given. Most compounds without a hit are left out; they make up all but 1.5% or so of the library. Rule as the data show it, unless noted: active = inhibition above about 50%; inactive = the rest.

SMILES | HDAC3 inh | Efflux pump mplx | NALP3 yeast inh | PolyA inhibitor | JMJD2C inh | NALP1 inh | NALP3 yeast conf | Casp1-ASC yeast | NALP3 yeast rt
CC(C)NC(=O)c1c(O)c2ccccc2[nH]c1=O | -1 | 0 | 54* | 3 | i | 10 | 72* | 37 | 53*
CN=c1oc2ccc(Cl)cc2cc1C(N)=O | 4 | 0 | 51* | -7 | -9 | 9 | 46 | 17 | 16
O=C(Nc1ccccc1)N1CCCC(c2nc(-c3ccc(F)cc3)no2)C1 (centres undefined) | 5 | 0 | 27 | -14 | -10 | 10 | nt | nt | nt
Cc1ccc(C(=O)Cn2cnc3ccccc3c2=O)cc1 | -3 | 0 | 52* | nt | 9 | 0 | 64* | 34 | 46
O=C(CSC(=S)N1CCCC1)c1ccccc1 | 4 | 0 | 23 | -4 | -5 | 3 | nt | nt | nt
CC(=O)c1ccc(NC(=O)C(Cc2ccccc2)n2cccc2)cc1 (centres undefined) | 4 | 0 | -2 | -4 | 1 | nt | nt | nt | nt
CCOc1ccc(C2/C(=C(\O)c3cccc(OC)c3)C(=O)C(=O)N2c2ccccn2)cc1OC (centres undefined) | 4 | 0 | 1 | 6 | 4 | -1 | nt | nt | nt
CCc1cc(C(=O)Nc2ccccc2N2CCOCC2)sc1C | -6 | 0 | 51* | nt | nt | nt | 53* | 34 | 42
CCC(NC(=O)c1cc(COc2ccc(Cl)cc2OC)on1)c1ccncc1 (centres undefined) | -4 | 0 | 8 | 3 | 44 | 6 | nt | nt | nt
Cc1ccc2oc(C(=O)N3CCCCCC3)c(C)c2c1 | 2 | -3 | 53* | -18 | 7 | -13 | 62* | 59* | 52*
Cn1c(N)c(C(=O)COC(=O)Cc2ccc(Cl)c(Cl)c2)c(=O)n(C)c1=O | 0 | 0 | 7 | nt | 1 | nt | nt | nt | nt
Cc1ccc(/C=N/N(C)S(=O)(=O)c2ccc(C)cc2)cc1 | -8 | 0 | 51* | -3 | 6 | 2 | 58* | 58* | 33
Cc1nn(C(C)C(=O)c2cccc(Cl)c2)c(C)c1[N+](=O)[O-] (centres undefined) | 6 | 0 | 6 | 13 | -3 | 10 | nt | nt | nt
CC(NC(=O)C(=O)N/N=C\c1cccc([N+](=O)[O-])c1)c1ccccc1 (centres undefined) | -6 | 0 | 9 | -8 | 11 | 12 | nt | nt | nt
Cc1ccc2sc(N(CCCN(C)C)C(=O)CCS(=O)(=O)c3ccccc3)nc2c1C | -5 | 0 | 53* | -7 | 20 | 84* | 77* | 66* | 54*
CCn1cnc2sc(-c3ccccc3)cc2c1=O | -3 | 0 | 63* | -23 | 13 | 25 | 56* | 66* | 56*
O=C(CSC(=S)N1CCCCC1)c1ccccc1 | 3 | 0 | 60* | -12 | -3 | 9 | 73* | 70* | 56*
CC1CCc2c(nc3sc4c(c3c2N)CCCC4)C1 (centres undefined) | 4 | 0 | 54* | 8 | 5 | 42* | 77* | 67* | 58*
Cc1ccc(OCC(=O)NNC(=O)C(=O)NC(C)(C)C)cc1 | -8 | 0 | 9 | 2 | -7 | 16 | nt | nt | nt
COc1ccccc1OCCCc1c(C)n[nH]c1C | 5 | 0 | 51* | -75 | -2 | 43* | 88* | 95* | 81*
CNC(=O)c1nnsc1S(=O)(=O)c1ccc(Cl)cc1 | nt | nt | 59* | -23 | 5 | 90* | 67* | 65* | 47
COc1ccc(S(=O)(=O)NCc2ccc(C(=O)NCCCN3CC(C)CC(C)C3)cc2)cc1 (centres undefined) | 4 | 0 | 2 | 18 | 0 | 14 | nt | nt | nt
COc1cccc(NC(=O)N2CCN(c3cccc(C)c3)C(C)C2)c1 (centres undefined) | -1 | 0 | 13 | 4 | 30 | -7 | nt | nt | nt
COC(=O)NC(NS(=O)(=O)c1ccccc1)(C(=O)OC)C(F)(F)F (centres undefined) | 9 | 0 | -14 | -3 | -27 | 7 | nt | nt | nt
Cc1cccc(NC(=O)COC(=O)c2ccc(S(=O)(=O)N3CCCCCC3)cc2)c1 | nt | nt | 10 | nt | nt | nt | nt | nt | nt
C=C1/C=C(\C)[C@](C)(O)C[C@H](O)CC(=O)[C@H](O)[C@@H](O)[C@H](C)C[C@H](C)OC(=O)/C(C)=C/CC/C=C/[C@@H]2O[C@H]2C[C@H](C)C1 | 8 | 0 | 83* | nt | nt | nt | 89* | nt | nt
